Tg IFNy HTS: T. gondii growth inhibition under IFN-gamma; AID 1259416; Toxoplasma gondii growth in IFN-gamma-treated host cells; active compounds read low; activity change, negative = inhibition, % (test concentration not listed); 69,000 tested, 3.8% active; in the data active means activity change below about -70%, passing the limit was not always enough;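 further: host cells are HeLa cells infected with Toxoplasma gondii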
Active calls of the source: *; i = inactive; ! = a repeat was not active. Only a selection was taken, and hits are over-represented in it overall.

SMILES	Tg IFNy HTS
CCN1c2cc(C)ccc2-n2cccc2C12CCN(C(=O)Nc1cc(F)ccc1F)CC2	-51
COc1ccc(OC)c(CNC(=O)Cn2ncc3c(N4CCCCC4)ncnc32)c1	-24
CCOC(=O)C1=C(N)Oc2ccc(Br)cc2[C@H]1[C@H](C#N)C(=O)OCC	-75*
COc1cccc(-c2nc(Cn3nnc(C(=O)Nc4ccccc4)c3C)c(C)o2)c1OC	-50
CCCc1nc(NCc2nnnn2-c2ccccc2)c2cnn(C)c2n1	-9
Cc1ccc2cccc(NS(=O)(=O)c3cn(C)nc3C)c2n1	65
O=C(Cn1ncc2c(N3CCCCC3)ncnc21)NCC1CCCO1 (centres undefined)	82
Cc1nc(-c2ccc(CNC(=O)c3cc(CC(C)C)nn3C)cc2)no1	-78*
CCc1nc(C)c(C(=O)N(C)Cc2snnc2C)o1	-27
Cc1ccc(CN2CCOCC3(CCN(Cc4nccn4C)C3)C2)s1 (centres undefined)	52
Cc1ccc(-c2nnc(CNCCSc3nnnn3C)o2)n1C	4
Cc1ccc(-c2csc(NC(=O)c3ccccc3)n2)c(C)c1	49
COc1ccc(CCNC(=O)CN2CCN(c3cn[nH]c(=O)c3)CC2)cc1	6
CCN1C(=O)CCc2cc(NS(=O)(=O)c3ccc(C(F)(F)F)cc3)ccc21	-103*
COc1cccc(-n2c(=O)c(C(=O)NCc3ccc(F)cc3)c(O)c3cccnc32)c1	16
Cc1nc(N)nc(C)c1CCC(=O)N(C)CCN1CCCCC1	-4
CS(=O)(=O)N1CC2CN(c3ncc(F)cn3)CCC2(c2ccccc2)C1 (centres undefined)	-5
Cc1ccc2c(c1C)NC(=O)C2CC(=O)N1C[C@H]2C[C@H](O)[C@H](O)C[C@H]2C1 (some centres undefined)	1
CCN1C(=O)CCc2cc(NC(=O)c3ccc(C)cc3)ccc21	-16
COc1ccccc1-c1cc2c(=O)n(Cc3nc(-c4ccccc4C)oc3C)ccn2n1	-13
Cc1cc(C)c2c(=O)n(Cc3nc(-c4ccc(C(C)C)cc4)oc3C)c(=O)n(Cc3ccco3)c2n1	-6
Cc1cccc(-c2ccc(NC(=O)C3CCN(C(=O)[C@@H]4C[C@H]4c4ccccc4)CC3)cc2)c1	96
Cc1ccccc1-c1ccc2c(c1)O[C@@H](CN(C)C(=O)Nc1ccc(C(F)(F)F)cc1)[C@H](C)CN([C@@H](C)CO)S2(=O)=O	-100*
OC1(C(F)(F)F)CC(c2ccc3c(c2)OCCO3)=NN1 (centres undefined)	47
COc1cccc(C(CNC(=O)c2cn(C)c(=O)c3ccccc23)N2CCCC2)c1 (centres undefined)	-6
SMILES	Tg IFNy HTS
CCCN1CCN(C(=O)c2nc(-c3ccc(C)cc3)n3c2CCCCC3)CC1	240
Cc1nc(-c2cccc(F)c2)sc1CCNC(=O)c1c(F)cccc1F	33
COc1ccc2[nH]c(=O)c3c(c2c1)OC(C)(C)C=C3	-83*
Cc1ccc(S(=O)(=O)N2CCC3(CC2)Nc2ccc(Cl)cc2-n2cccc23)cc1C	24
CCc1cc(C(=O)N2CCC(Cc3nn(C)cc3C(=O)Nc3ccc(F)cc3)CC2)on1	-30
Cc1nc(N2CCC(NC(=O)CCCC(=O)N3CCc4ccccc43)CC2)[nH]c(=O)c1C	89
CO[C@H]1CN(C)C(=O)c2cc(NS(=O)(=O)c3cccc(Cl)c3)ccc2OC[C@@H](C)NC[C@H]1C	-61
O=c1c(-c2cc(O)c(O)c(O)c2)coc2cc(O)c(O)c(O)c12	19
COc1ccc(NC(=O)c2ccc(-c3ccc(-c4noc(C)n4)cc3C)cc2)cc1N1CCN(C)CC1	-72*!
COc1cc([C@@H]2c3cc4c(cc3[C@@H](O[C@@H]3O[C@@H]5CO[C@@H](c6cccs6)O[C@H]5[C@H](O)[C@H]3O)[C@H]3COC(=O)[C@H]23)OCO4)cc(OC)c1O	-71*
Cc1cc(C)n(C(C)C(=O)NCc2ccc(CN3CCCC3=O)cc2)n1 (centres undefined)	26
Nc1ncnc2c1c(-c1cccc(OCc3ccccc3)c1)cn2C1CC(CN2CCC2)C1 (centres undefined)	-85*
O=C(NCCc1c[nH]c2ccccc12)c1cccnc1	40
Nc1ncnc2c1ncn2CCOCP(=O)(O)O	8
CCOc1ccccc1C(=O)Nc1ccc(S(=O)(=O)Nc2cc(C)on2)cc1	-28
CCOC(=O)c1c(C)oc2c1cc(NS(=O)(=O)c1ccccc1)c1ccccc12	-19
CCn1c(=O)c(-c2nc(-c3cc(C)ccc3C)no2)c(O)c2cc(F)ccc21	-36
CN1CCOCC2(CCCN(C(=O)Cc3ccsc3)C2)C1 (centres undefined)	3
COCC1CC2(CCN(C(=O)C3CCOCC3)CC2)CN1c1ncccn1 (centres undefined)	-10
CN1CC2(CCCN(C(=O)c3cccc4c3NCCC4)CC2)OC1=O (centres undefined)	10
COc1ccc(NC(=O)c2ccoc2C)cc1Cl	61
Nc1ccc(NC(=O)c2ccccn2)cc1	244
CCN(CC)C(=O)Oc1ccnc2cc(Cl)ccc12	-40
O=C1CCCN1C[C@@H]1CCC[C@]2(CCN(Cc3ccccc3F)C2)O1	-7
COc1cccc(OC)c1-c1n[nH]c2ccc(C)cc12	-18
COc1cccc(C(=O)N2CCC3(CC2)C(=O)NCCN3Cc2csc(C)n2)c1	-34
